# Sampled rows, rich in hits. Any-hit rate of the full collection: about 7.5%.
# ELG1 genotox: qHTS screen for small molecules that induce genotoxicity in human embryonic kidney (HEK293T) cells expressing luciferase-tagged ELG1; HEK293T ELG1-luciferase reporter, luminescence, 16 h; Potency, µM (top dose mostly 46 µM), inactives show at the top dose activity change, positive = activation, hits mostly activators; 1.3% of 330,000 active; also: % of control where 0% means no effect; nearly all actives have a fitted effect of over 60% in size
#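 Screening used a luciferase reporter fused to human ELG1 in HEK293T cells. Luminescence was read on a CCD plate imager after 16 hr exposure and 30 min ONE-Glo incubation.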
# NPC1 promoter act: qHTS Assay for NPC1 Promoter Activators | Huh7 NPC1 promoter luciferase reporter, 24 h | Potency, µM (highest dose often 9.22 µM), for inactives: at the top dose activation, usual class: activators | 2.4% of 320,000 active; also: % of control where 0% means no effect; nearly all actives have a fitted effect of over 60% in size
#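 Luminescence from an NPC1 promoter-driven luciferase reporter in stably transfected Huh7 cells was measured after 24 h compound treatment at 37 °C, followed by 10 min ambient incubation with luciferase detection reagent.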
# Rab9 prom act: qHTS Assay for Rab9 Promoter Activators; Huh7 Rab9 promoter-luciferase reporter, luminescence, 24 h; Potency, µM (top dose mostly 9.22 µM), for the others: at the highest dose activation, negative = inhibition, usual class: activators; 2.8% of 320,000 active; AID 485297, 2010; also: % of control where 0% means no effect; nearly all actives have a fitted effect of over 60% in size
#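 Using Huh7 cells stably transfected with Rab9 promoter–luciferase, compounds were incubated 24 h at 37 °C, 5% CO2; luciferase luminescence was read 10 min after reagent addition.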
# FLuc modulator: qHTS profiling assay for firefly luciferase inhibitor/activator using purifed enzyme and Km concentrations of substrates (counterscreen for miR-21 project); Luciferin 4-monooxygenase (Photinus pyralis), P08659; purified FLuc, Km substrates, luminescence inhibition; Potency, µM (doses to about 57.5 µM), inactives show at the top dose activity change, negative = inhibition, actives largely listed as inhibitors; 6.9% of 360,000 active; AID 588342, 2011;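 also: plate controls were vehicle for no effect and reference inhibitor for full effect; nearly all actives have a fitted effect of over 55% in size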
# Target sequence (P08659 whole entry, looked up): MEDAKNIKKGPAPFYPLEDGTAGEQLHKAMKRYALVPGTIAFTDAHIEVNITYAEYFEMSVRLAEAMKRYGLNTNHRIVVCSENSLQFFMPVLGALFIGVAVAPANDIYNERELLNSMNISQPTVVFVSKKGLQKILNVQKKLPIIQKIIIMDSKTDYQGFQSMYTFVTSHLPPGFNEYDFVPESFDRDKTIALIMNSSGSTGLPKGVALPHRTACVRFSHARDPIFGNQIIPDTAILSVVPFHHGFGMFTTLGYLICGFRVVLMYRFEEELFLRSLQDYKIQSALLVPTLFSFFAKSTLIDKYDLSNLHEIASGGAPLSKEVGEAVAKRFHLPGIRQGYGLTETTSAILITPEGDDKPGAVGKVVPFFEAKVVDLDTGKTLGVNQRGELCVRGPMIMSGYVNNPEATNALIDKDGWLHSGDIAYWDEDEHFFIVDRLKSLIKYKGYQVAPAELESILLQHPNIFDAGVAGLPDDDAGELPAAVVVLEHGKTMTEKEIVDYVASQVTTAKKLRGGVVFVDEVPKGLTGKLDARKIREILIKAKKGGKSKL
#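 Purified P. pyralis luciferase (10nM final) with 10uM D-luciferin and 10uM ATP (Km levels) in 50mM Tris acetate pH 7.5, 10mM Mg acetate, 0.01% Tween-20, 0.05% BSA; qHTS 6-point titration, ~60 µM downward; luminescence read.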
# SMN2 splice enh: qHTS Assay for Enhancers of SMN2 Splice Variant Expression; Potency, µM (highest dose often 46.1 µM), for inactives: top-dose activity change, positive = activation, usual class: activators; 2.8% of 210,000 active; HEK293 SMN2-luciferase splicing reporter, luminescence, 30-36 h; also: % of control where 0% means no effect; nearly all actives have a fitted effect of over 55% in size
#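 HEK293 cells carry an SMN2 […]–luciferase reporter in which exon 7 inclusion puts luciferase in frame. Cells were plated 10-12 h before compound addition, then incubated 30-36 h at 37C. ONE-Glo luminescence was read; sodium butyrate at 4.5 mM final served as control.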
# KinaseGlo FLuc: Counterscreen for Luciferase (Kinase-Glo TM) Inhibition; Luciferin 4-monooxygenase (Photuris pensylvanica), Q27757; Potency, µM (series often up to 38.3 µM), for the others: at the highest dose activity change, negative = inhibition, most hits filed as inhibitors; 0.28% of 200,000 active; Kinase-Glo luciferase, ATP luminescence, 8 min; also: % is scaled to controls: 0 for no effect and ±100 for the full control effect; nearly all actives have a fitted effect of over 60% in size
#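 Compound is pinned into ATP-containing buffer (10 uM ATP, imidazole pH 7.2, 7 mM MgCl2). Kinase-Glo luciferase reagent is then added. Light output is recorded following an 8-min room-temperature incubation.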
# * hit, by the source's call; ? = inconclusive; / = no result shown; [ ] = dose if it differs, or a comment. Calls follow the shape of the dose curve; as a rule, active = well fitted curve in the direction sought with a large enough effect; inconclusive = small, poorly fitted or top-dose-only effect, or another doubt; inactive = no such curve, though single readings can be large; an effect the other way counts as inactive or inconclusive. Potency is read from the fitted curve at half-maximal effect.
SMILES,ELG1 genotox,NPC1 promoter act,Rab9 prom act,FLuc modulator,SMN2 splice enh,KinaseGlo FLuc
CCc1cc(C(=O)Nc2ncccc2O)sc1C,0.33µM*,1.1µM*,2.5µM*,1.3µM*,/,/
CCCc1cc(NCCCn2ccnc2)n2nc(C)c(-c3ccccc3)c2n1,-4%,-10%,1%,5%,/,/
COC(=O)c1sccc1NC(=O)c1ccccc1,0%,-5%,-3%,-2%,8%,0%
O=C(Nc1nnc(-c2ccncc2)o1)c1ccccc1,3%,9%,11%,?,21%,-4%
O=C(Nc1ccc(N2CCCC2)c(Cl)c1)c1ccc([N+](=O)[O-])o1,-18%,?,?,7.6µM*,-53%,?
O=C(NCc1cccs1)c1ccc(N2CCCCC2)nc1,/,/,/,21µM*,?,-9%
O=C(Nc1ccc(Cl)cn1)c1cccc(S(=O)(=O)N2CCCC2)c1,-8%,2%,12%,1%,/,/
COc1ccc(/C=C2/SC(=O)NC2=O)cc1,?,?,3.2µM*,4.3µM*,/,1%
CCOc1ccc(C(=O)NC(Cc2ccccc2)C(=O)OC)cc1 (stereo unspecified),8%,27%,?,4.8µM*,8%,-2%
CCOc1ccccc1NC(=O)CSc1nnc2[nH]c(=O)cc(-c3ccccc3)n12,/,/,/,6µM*,/,/
CN1CCCN(S(=O)(=O)c2cccc(C(F)(F)F)c2)c2nc3ccccc3nc21,-8%,0%,-9%,/,/,/
CCOC(=O)Cc1nn(C)c(=O)c2ccccc12,5%,-1%,0%,-1%,5.6µM*,-5%
Cc1ccc(NC(=O)c2ccc3c(c2)CCN3S(C)(=O)=O)cc1C,9%,2.5µM*,4µM*,15µM*,/,/
CC1CC(C)CN(C(=O)CN(C)S(=O)(=O)c2ccc3c(c2)c(=O)n(C)c(=O)n3C)C1 (stereo unspecified),-1%,-1%,-10%,1%,/,/
Cc1cccc(C#Cc2ccccc2)n1,8.2µM*,5.8µM*,5µM*,6µM*,13µM*,13µM*
O=C(O)c1ccc(Nc2nc(-c3cccnc3)cs2)cc1,8%,?,?,5.4µM*,/,/
Oc1ccc(/C=N/Nc2ccc(C(F)(F)F)cn2)c(O)c1,?,-21%,12%,12µM*,/,/
Cn1cccc1C(=O)N1CCC2(CC1)CN(C(c1ccccc1)c1ccccc1)C2,/,/,/,/,-4%,2%
COc1cccc(NC(=O)Nc2ccc3c(c2)nc(C)n3C)c1,?,0.71µM*,0.71µM*,0.95µM*,/,?
CC(=O)Nc1ccc(S(=O)(=O)Nc2cc(-c3cn4ccccc4n3)ccc2C)cc1,/,/,/,17µM*,?,/
O=C1OC(c2ccccc2)=C/C1=C/N1CCCCC1,?,2.5µM*,2.5µM*,6µM*,?,-5%
CCOC(=O)CN1N=C(/C=C/c2ccc(OCC)cc2)CCC1=O,-1%,7%,26%,-15%,-5%,-2%
Cc1nnc(SCC(=O)NCc2ccc(N(C)C)cc2)c2nn(-c3ccccc3)c(C)c12,/,/,/,-17%,/,/
O=S(=O)(O)c1ccc2c(N=Nc3cccc4ccccc34)c(O)c(S(=O)(=O)O)cc2c1,/,/,/,/,-28%[9.22 µM],-17%[7.66 µM]
CCc1nnc(NC(=O)c2cc(-c3ccc(C)o3)nc3ccccc23)s1,-1%,-1%,2%,11µM*,/,/
O=C(O)c1cccc(-n2sc3ccccc3c2=O)c1,0%,1%,1%,?,/,/
CCCc1c(C(=O)N/N=C(/C)c2ccncc2)nnn1-c1nonc1N,0%,-4%,1%,1%,/,/
